Compound activity as filed in PubChem.
AMA1-RON2 inh: disrupts binding of P. falciparum AMA1 to RON2 | 360,000 compounds, 0.2% hits | AlphaScreen AMA1-biotinylated RON2 peptide binding | AID 720542 | Potency, µM (titrated, usually from 58.2 µM), for inactives: top-dose activity change, negative = inhibition, most hits filed as inhibitors;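 note: potency is the fitted concentration of half-maximal effect; 0% = vehicle wells and -100% = peptide control; nearly all actives have a fitted effect of over 45% in size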
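AMA1 (3D7) with his tag at 25 nM final met compounds first, then biotinylated RON2 peptide at 25 nM; detection used donor plus acceptor beads, 10 µg/mL apiece, read by AlphaScreen after 30 min at room temperature.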
Cycloheximide cs: affects cycloheximide protein synthesis inhibition readout, counter-screen | max response, % | AID 2314 | 300,000 compounds, 12% hits | cell reporter, cycloheximide protein synthesis inhibition counterscreen; in the data active = max response mostly above about 13%, no sharp cut-off; inactive = mostly below about 14%; note: read at 38.3 µM for the half of the compounds with a filed dose; 0% is about no effect
SARS PLpro yeast: inhibitors of SARS-CoV papain-like protease in yeast | S. cerevisiae expressing SARS-CoV PLpro, growth rescue | Potency, µM (titrated, usually from 32.9 µM), without a hit: at the top dose activity, positive = growth rescue, actives largely listed as activators | 330,000 compounds, 0.19% hits | AID 485353; calls by dose curve; note: potency is the fitted concentration of half-maximal effect; 0% is about no effect; nearly all actives have a fitted effect of over 55% in size
Shiga inhibitor: blocks Shiga toxin action in Vero cells; Vero cells, Shiga toxin protein synthesis inhibition reporter; inhibition, % at 38.7 µM; 290,000 compounds, 9.2% hits; AID 2315; in the data active = inhibition mostly above about 28%, no sharp cut-off; inactive = mostly below about 43%; note: 0% is about no effect
AmpC detergent: blocks E. coli AmpC beta-lactamase in detergent assay; P00811; AmpC hydrolysis of nitrocefin, absorbance 480 nm, 0.01% Triton; Potency, µM (top dose mostly 114 µM), for the others: top-dose activity change, negative = inhibition, most hits filed as inhibitors; 370,000 compounds, 0.041% hits; AID 485294;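 note: potency is the fitted concentration of half-maximal effect; 0% = no-compound wells and -100% = no-enzyme wells; nearly all actives have a fitted effect of over 25% in size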
Target sequence (P00811 whole entry, looked up): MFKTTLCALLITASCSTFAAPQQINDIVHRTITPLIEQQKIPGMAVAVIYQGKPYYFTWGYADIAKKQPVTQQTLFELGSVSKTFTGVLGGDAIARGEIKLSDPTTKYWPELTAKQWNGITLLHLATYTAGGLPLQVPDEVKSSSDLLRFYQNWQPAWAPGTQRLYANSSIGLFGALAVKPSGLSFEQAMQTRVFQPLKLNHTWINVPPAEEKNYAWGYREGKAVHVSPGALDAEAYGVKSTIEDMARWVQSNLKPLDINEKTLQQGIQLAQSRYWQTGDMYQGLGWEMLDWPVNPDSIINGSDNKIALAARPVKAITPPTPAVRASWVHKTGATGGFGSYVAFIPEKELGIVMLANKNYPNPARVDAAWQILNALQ
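AmpC (5.3 nM in the dispensed reagent) in 20 mM phosphate pH 7.0 with 0.01% (detergent screen) or 0.0001% Triton X-100 was preincubated with compounds for 15 min at room temperature. Nitrocefin was then added from an 800 uM solution, and hydrolysis was followed at 480 nm.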
AmpC no deterg: inhibitors of E. coli AmpC beta-lactamase without detergent. AmpC nitrocefin hydrolysis, absorbance 480 nm, 0.0001% Triton. Potency, µM (doses to about 57.1 µM), for inactives: top-dose activity change, negative = inhibition, usual class: inhibitors. 330,000 compounds, 0.52% hits;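 note: potency is the fitted concentration of half-maximal effect; plate controls were no compound for no effect and no enzyme for full effect; nearly all actives have a fitted effect of over 20% in size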
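20 mM phosphate pH 7.0 + 0.01% (detergent screen) or 0.0001% Triton X-100; 5.3 nM AmpC reagent; cpd preinc 15 min RT; nitrocefin (800 uM stock) to start; A480 q20 s × 4 min; Activity was normalised to no-enzyme and no-compound control wells.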
An asterisk follows results filed as active; ? = inconclusive; / = no result shown; [ ] = remark or other dose. This is one part of a sample in which hits are shown more often than they occur. Unless noted, calls come from the whole dose curve; as a rule, active = well fitted curve in the direction sought with a large enough effect; inconclusive = small, poorly fitted or top-dose-only effect, or another doubt; inactive = no such curve, though single readings can be large; an effect the other way counts as inactive or inconclusive.

SMILES	AMA1-RON2 inh	Cycloheximide cs	SARS PLpro yeast	Shiga inhibitor	AmpC detergent	AmpC no deterg
NS(=O)(=O)c1cccc(NC(=O)c2cc(-c3cccs3)nc3ccccc23)c1	-10%	-4	1%	6	10%	18µM*
COc1ccc(C(=O)N/C(=C\c2ccco2)C(=O)NCc2cccnc2)cc1	15%	-1	-5%	32	-6%	-14%
CSc1n[nH]c(NCc2ccc(Cl)cc2)n1	4%	15*	25%	51*	-5%	-13%
CCOC(=O)c1sc(NC(=O)CCN2CC(C)OC(C)C2)c(C(=O)OCC)c1C (centres undefined)	/	-4	-1%	-20	?	-3%
Cc1ccc(OCC(=O)NNC(=O)c2ccoc2C)c(Br)c1	55%	8	10%	23	-4%	-24%
N#Cc1nc(COc2ccc(-c3ccccc3)cc2)oc1NCCCN1CCOCC1	-14%	13	-5%	27	-10%	190%
O=C(COC(=O)c1ccccc1NC(=O)c1ccco1)NC1CCCCC1	-5%	1	1%	11	-9%	-26%
CC(=O)Nc1ccc(NC(=O)C(C)OC(=O)COc2ccc(Nc3ccccc3)cc2)cc1 (centres undefined)	16%[11.6 µM]	/	1%	/	-1%	-2%
Nc1ccc(C(=O)N/N=C/c2ccccc2)cc1	4%	41*	-7%	108*	-11%	-37%
c1cc2c(cc1[C@H]1OCC3C1CO[C@@H]3c1ccc3c(c1)OCO3)OCO2 (some centres undefined)	-21%	/	-6%	/	/	-7%
COC(=O)[C@@]1(C)[C@H]2C(=O)N(Cc3ccccc3)C(=O)[C@H]2[C@H]2CN=C(SCc3ccccc3)N21	-15%	/	29%	/	/	39%
CCN1CCCc2cc(CN(CCN3CCOCC3)C(=S)Nc3cccc(C)c3)ccc21	14µM*	7	5%	24	-3%	122%
CN(C)c1ccc(NC(=S)c2ccccn2)cc1	14µM*	-4	-27%	-14	-10%	-30%
Cc1ccc(-c2noc(C3CCCN(C(=O)c4ccccc4Br)C3)n2)o1 (centres undefined)	3%	28*	-2%	71*	-11%	42%
Cc1cc(C2=NNC(=NCCc3ccccc3)SC2)c(C)n1-c1c(C)n(C)n(-c2ccccc2)c1=O	95%	-4	0%	14	-7%	73%
C=C(c1ccccc1)c1ccc(N(C)C)cc1	-30%	2	0%	41	2%	-19%
N#CCC(=O)Nc1ccc(C(=O)OCC(=O)Nc2ccc3ccccc3c2)cc1	18%	/	-3%	/	4%	20µM*
Cc1cc(SCC(=O)N2CCCC2=O)nc2c(C)cccc12	-9%	/	/	/	-12%	2%
CC(=O)c1sc(NC(=O)c2ccco2)nc1-c1ccccc1	-11%	21*	1%	65*	-8%	-6%
CCSc1nnc(NC(=O)c2cccc(OCc3c(C)noc3C)c2)s1	0%	14	-2%	26	-7%	1%
C[C@H](CO)N1C[C@H](C)[C@@H](CN(C)C(=O)Nc2ccc(C(C)(C)C)cc2)OCc2cnnn2CCCC1=O	16%	/	/	/	/	/
COCCCn1c(SCC(=O)Nc2ccc3c(c2)OCCO3)nnc1-c1ccoc1C	11%	27*	-3%	76*	-11%	4%
CCc1nnc(NC(=O)c2nc(S(=O)(=O)Cc3cccc(C)c3)ncc2Cl)s1	69%	58*	21%	74*	-8%	103%
COC(=O)c1cc(C#N)c(NCc2ccc(Cl)cc2Cl)nc1C	2%	-4	1%	-9	-4%	-24%
CC1=C(C(=O)Nc2ccccn2)C(c2ccc3c(c2)OCO3)C2=C(CC(C)(C)CC2=O)N1 (centres undefined)	0%	16*	-1%	31	-6%	-31%
SMILES	AMA1-RON2 inh	Cycloheximide cs	SARS PLpro yeast	Shiga inhibitor	AmpC detergent	AmpC no deterg
Cc1nc2ncccn2c1-c1csc(Nc2ccc(N(C)C)cc2)n1	14µM*	-2	-1%	-4	-1%	7%
CCc1ccc(NC(=S)N2CCN(C)CC2)cc1	7%	25*	-6%	61	?	-23%
Cc1cc2nc(-c3ccco3)cc(C(F)(F)F)n2n1	-1%	1	-5%	-4	15%	10µM*
CCN(c1ccccc1)c1nc2ccsc2c(=O)s1	67%	23*	-26%	25	?	-39%
Cc1nnc(SCC(=O)NCc2ccc3c(c2)OCO3)[nH]c1=O	11%	-1	-5%	6	?	-31%
N#Cc1cnc2sc3ccccc3n2c1=N	-1%	47*	-4%	51*	-4%	-16%
